This passage reports sensor-assay potency score (higher = more potent) results from the OligoGym collection.

Some targets named below: ZNF583; ZNF592; ZNF550; ZNF548; ZNF630; ZNF599; ZNF609; ZNF653.
Common to all, as to assay: pooled miR-30 sensor sort-seq; sequence = guide strand
Holding throughout (conditions): shRNA
Note: reference of the scale not given here.

In the assay with ZNF583, TTCTCCAACATCACTTTCCTGT showed a sensor-assay potency score (higher = more potent) of 0.0692.

Sequence TTGTCCTCTGGAAATGTGCAGC displayed a sensor-assay potency score (higher = more potent) in the assay with ZNF592 of -0.92.

The sequence TAATGTGGTCTTTCTCCGCTTC showed a sensor-assay potency score (higher = more potent) with ZNF592 of -0.0177.

The sequence TTGAGCTCTGGCTAAAGGCTTT came in with a sensor-assay potency score (higher = more potent) with ZNF550 of -0.685.

With TGCTGTATGAGTTCTGAGCTGC, the sensor-assay potency score (higher = more potent) in the assay with ZNF550 is 0.178.

TATATCAAAGATTGTATCCTGG showed a sensor-assay potency score (higher = more potent) with ZNF583 of 0.513.

Regarding TCTGTCACCTAGTGAAACCAGA, the sensor-assay potency score (higher = more potent) with ZNF550 is -0.609.

In the case of TACCTCTTGACTTCCCAGCTGG, in the assay with ZNF583, the sensor-assay potency score (higher = more potent) was found to be 0.168.

In the assay with ZNF550, ATTCATGGAGAACATCTGCTGA showed a sensor-assay potency score (higher = more potent) of -0.38.

As to TGCTGCATGAGGTACGACCTGC, the sensor-assay potency score (higher = more potent) with ZNF550 was -0.586.

As to TTTACCTTTCTGCATTTCCAAA, the sensor-assay potency score (higher = more potent) in the assay with ZNF550 was -1.66.

As to TTTTACATTCTTTACACTGATA, in the assay with ZNF583, the sensor-assay potency score (higher = more potent) was -0.826.

In the assay with ZNF550, TTGAGGTTGAAGATTCCAGAGT had a sensor-assay potency score (higher = more potent) of -1.04.

Sequence TTCACTAGTGTGAACTGTCTGA showed a sensor-assay potency score (higher = more potent) with ZNF548 of 0.39.

In turn, TTCATGGAGAACATCTGCTGAT had a sensor-assay potency score (higher = more potent) in the assay with ZNF550 of 0.0411.

The sequence TATAACTAAGATGTCTTGCTCC yielded a sensor-assay potency score (higher = more potent) with ZNF583 of 0.322.

In turn, TTGTAACCTCTGACACTCCTAC yielded a sensor-assay potency score (higher = more potent) in the assay with ZNF548 of -0.158.

In the case of AATTCCATTGTGCTCAACCAGG, in the assay with ZNF548, the sensor-assay potency score (higher = more potent) was -1.53.

As for TTGTGGAGGTCTGTCTCCGGTG, the sensor-assay potency score (higher = more potent) with ZNF550 was -1.27.

The sequence TTTGTCATGCTCTCGTCCCCTT yielded a sensor-assay potency score (higher = more potent) in the assay with ZNF592 of -0.419.

In the assay with ZNF548, TTCTCTGTCCTCTGTGTCCCTG displayed a sensor-assay potency score (higher = more potent) of -0.777.

For the sequence TTATAAGGTCTTTCTCCGGTGT, the sensor-assay potency score (higher = more potent) with ZNF548 is -0.00393.

Sequence TTGTTGAAGACCATTTCACAGG had a sensor-assay potency score (higher = more potent) with ZNF592 of -0.934.

In the assay with ZNF592, TTTAGAACTCTCTTTAGTGGGC displayed a sensor-assay potency score (higher = more potent) of 0.465.

For TTCGGTAACTTTTCTTTTGTGG, in the assay with ZNF583, the sensor-assay potency score (higher = more potent) stood at 0.115.

Turning to TTTTTTACATTCTTTACACTGA, in the assay with ZNF583, the sensor-assay potency score (higher = more potent) came to 0.132.

On to TTTCATTCCAGTGTGAACCCTC, for which, in the assay with ZNF550, the sensor-assay potency score (higher = more potent) worked out at 0.423.

For TTCGACATTGACTACACTCATA, the sensor-assay potency score (higher = more potent) with ZNF550 was -1.1.

In the case of TTGACTAAGATGTACCTCTTGA, the sensor-assay potency score (higher = more potent) with ZNF583 was 0.141.

On to TTTCTTTTGTGGTTCATGCTTA, for which the sensor-assay potency score (higher = more potent) with ZNF583 was 0.129.

In the assay with ZNF583, TTTCTTTTCTACATAGACTTTC showed a sensor-assay potency score (higher = more potent) of -0.596.

TGATGCAGCAACACTGTGGGGG registered a sensor-assay potency score (higher = more potent) with ZNF592 of 0.194.

In the assay with ZNF592, ATTCTCTCTAGTCTCCATGGGC registered a sensor-assay potency score (higher = more potent) of -0.404.

Take TTGAAGACCATTTCACAGGAGC: in the assay with ZNF592, the sensor-assay potency score (higher = more potent) was -0.241.

In the assay with ZNF583, TTTTCTACATAGACTTTCCTAT came in with a sensor-assay potency score (higher = more potent) of -0.369.

With ATTTGTAATCATTTTGTCCAGT, the sensor-assay potency score (higher = more potent) in the assay with ZNF548 is -0.192.

Turning to TTATAATTTAGTAAGTCTGAAT, the sensor-assay potency score (higher = more potent) with ZNF630 is -1.16.

In the case of TTAGCTTTTCCTCATCTCTAGC, the sensor-assay potency score (higher = more potent) in the assay with ZNF599 was -0.541.

For TTGACTTTCTTTAGCAGGCGAC, the sensor-assay potency score (higher = more potent) in the assay with ZNF609 is -0.497.

For the sequence TTGGATAAATAGAACTTCTTGC, the sensor-assay potency score (higher = more potent) in the assay with ZNF653 was -0.368.

TTCCATACTTAGTACATTCATA came in with a sensor-assay potency score (higher = more potent) with ZNF630 of -0.904.

TCTTTTTCCATACACTTCCTTT had a sensor-assay potency score (higher = more potent) with ZNF609 of -0.591.

TTTCTGTCCAGAACAGTGGGTT registered a sensor-assay potency score (higher = more potent) in the assay with ZNF609 of 0.109.

Sequence TTGCAGTCACTACTTGTGCTTT returned a sensor-assay potency score (higher = more potent) with ZNF609 of -0.589.

TTCCACATTCTCTACAAACATA displayed a sensor-assay potency score (higher = more potent) with ZNF599 of -1.71.

TTATTTTAAAATATGCTTGAGA: in the assay with ZNF599, the sensor-assay potency score (higher = more potent) was -0.0715.

In the assay with ZNF599, TTGTGGAGTGACTCGTTCCTGT showed a sensor-assay potency score (higher = more potent) of -0.347.

Regarding TAAATGCATGTTAACCACCAGG, the sensor-assay potency score (higher = more potent) with ZNF599 was -1.03.

Regarding TAATTAGATGTGACTTCTGGGA, in the assay with ZNF630, the sensor-assay potency score (higher = more potent) was -0.376.

With TTTGTGAGACAGATGCACCGTT, the sensor-assay potency score (higher = more potent) in the assay with ZNF609 turned out to be 0.735.

For the sequence TAAGTCTGAATTAGACTTCAAG, the sensor-assay potency score (higher = more potent) with ZNF630 was -0.977.

Consider TTGGAGAATAGTAACTCTCAAA, for which, in the assay with ZNF609, the sensor-assay potency score (higher = more potent) was -1.39.

In turn, AATCTCTTGAGGATCTCTGTGC displayed a sensor-assay potency score (higher = more potent) with ZNF599 of -0.218.

In turn, TTGACATCCTCAGAAGTGCTGC had a sensor-assay potency score (higher = more potent) with ZNF609 of 0.188.

TGATTTGACACTGTCTACCTTG showed a sensor-assay potency score (higher = more potent) with ZNF609 of 0.639.

TTGGACACTCAAAACACTCATA: the sensor-assay potency score (higher = more potent) with ZNF630 is -0.509.

As to TTGCACATTCTTTGCACTCCAA, the sensor-assay potency score (higher = more potent) in the assay with ZNF599 is -0.563.

In the assay with ZNF592, TTCTGCACGAACAAGAGTGGGC yielded a sensor-assay potency score (higher = more potent) of -0.174.

The sequence TATCGTGGGAGACTTGCTCTTG gave a sensor-assay potency score (higher = more potent) with ZNF609 of -0.437.

In the assay with ZNF630, TATAATTAGATGTGACTTCTGG came in with a sensor-assay potency score (higher = more potent) of 0.548.
